# Measurements taken from PubChem BioAssay AID1209 (Sanford-Burnham Center for Chemical Genomics, 2008).
# Out of some 190,000 compounds screened, about 810 (0.43%) were called active. The sample as a whole holds a higher share of actives than the screen did. Unmarked numbers belong to inactive results. No stated cut-off is given here; in the data, active means inhibition above about 50%; inactive means the rest.
# Target: Mannose-6-phosphate isomerase (Homo sapiens) (UniProt P34949)
# Test: inhibitors of human PMI, primary screen, biochemical, fluorescence intensity, coupled assay (AID 1209);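 further: plate controls were DMSO vehicle for no effect and wells lacking substrate for full effect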
# Conditions: purified PMI enzyme, at 20 µM, stronger effect = higher value
# Chain of Mannose-6-phosphate isomerase (Homo sapiens) (P34949 whole entry, looked up): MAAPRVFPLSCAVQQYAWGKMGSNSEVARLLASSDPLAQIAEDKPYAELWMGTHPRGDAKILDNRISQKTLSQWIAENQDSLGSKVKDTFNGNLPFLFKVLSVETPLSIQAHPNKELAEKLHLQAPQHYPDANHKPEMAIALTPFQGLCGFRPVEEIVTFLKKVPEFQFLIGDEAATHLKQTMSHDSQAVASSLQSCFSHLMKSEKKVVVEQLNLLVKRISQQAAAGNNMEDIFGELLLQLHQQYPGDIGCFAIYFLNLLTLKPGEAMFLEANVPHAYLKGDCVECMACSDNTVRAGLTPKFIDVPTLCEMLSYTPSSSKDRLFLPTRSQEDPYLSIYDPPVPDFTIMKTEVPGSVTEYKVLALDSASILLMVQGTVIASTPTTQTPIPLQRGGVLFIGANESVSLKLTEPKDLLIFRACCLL
row,SMILES,inhibition
1,Fc1cccc(Cl)c1CNc1ccc(N2CCCC2)cc1,87.2% (active)
2,COCCNC(=O)NC1(C(F)(F)F)Oc2ccc(Cl)cc2O1 (stereo unspecified),22.5%
3,Cc1c(-c2ccccc2)[n+](=O)c(-c2ccc(Cl)cc2)c(C)n1[O-],4.1%
4,CCC(=O)NC(=S)Nc1ccc(NC(=O)COc2ccc(Cl)cc2Cl)cc1,5.1%
5,CC(C)CN(C(=O)CN1CCC(C)CC1)c1c(N)n(CC(C)C)c(=O)[nH]c1=O,-5.2%
6,CC(=O)Nc1cccc(Oc2ncnc3scc(-c4ccc(C(C)C)cc4)c23)c1,12.9%
7,C=CCSc1nc2sc3c(c2c(=O)n1CC)CCc1ccccc1-3,71.8% (active)
8,O=S(=O)(NCCSCc1c(Cl)cccc1Cl)c1ccc2c(c1)OCCO2,2.4%
9,CC(=O)c1c(C)[nH]c(C(=O)O)c1C,13.6%
10,COCCNC(=O)C(c1cccs1)N(C(=O)Cn1nnc2ccccc21)c1cccc(C(C)=O)c1 (stereo unspecified),-2.6%
11,O=C(NCCN1CCOCC1)c1cc2cc([N+](=O)[O-])ccc2s1,5.6%
12,CCOC(=O)C1CCN(Cc2ccc(O)c3ncccc23)CC1,67% (active)
13,CC(C)CN=Cc1c(O)c([N+](=O)[O-])cc2oc3c(c12)CCCC3,53.1% (active)
14,Nn1cnnc1N/N=C\c1ccc(-c2ccccc2[N+](=O)[O-])o1,82.5% (active)
15,Cc1cc2c(cc1C)CSC(c1c(O)ccc3ccccc13)SC2,21.9%
16,O=C(NCc1ccc2c(c1)OCO2)c1ccc(N2CCCCCC2)c([N+](=O)[O-])c1,10.1%
17,C[N+]1(CC(O)COCC2COc3ccccc3O2)CCOCC1 (stereo unspecified),66.2% (active)
18,CC(C)CCOc1ccc(C(=O)O)cc1,7.9%
19,C/C(N)=C(/C#N)C(=O)CSc1nn(-c2ccc(Cl)cc2)c(=S)s1,5.6%
20,COc1ccc(OC)c(C2CC(=O)N3CN(c4ccccc4F)CSC3=C2C#N)c1 (stereo unspecified),57.3% (active)
21,COc1ccc2c(c1)CC/C(=C\Nc1ccc3c(c1)OCO3)C2=O,89.9% (active)
22,O=C(COC(=O)Cc1ccc(Br)cc1)NC1CCCCC1,-3.4%
23,CC(CSc1nnnn1-c1ccccc1)Cn1c(N2CCCC2)nc2c1c(=O)[nH]c(=O)n2C (stereo unspecified),1.7%
24,CCOC(=O)NC1(NC(C)C)Oc2ccccc2O1,12.2%
25,CCn1nnnc1SCC(=O)Nc1cc(OC)cc(OC)c1,2.1%
26,N#Cc1c(NC(=O)Cn2nc(C(F)(F)F)c3c2CCCC3)sc2c1CCC2,56.8% (active)

row,SMILES,inhibition
1,CCc1cc(C(=O)Cc2cnn(-c3ccccc3)c2)c(O)cc1O,11.4%
2,CC[n+]1ccc(C)c2cc(P(=O)(c3ccccc3)c3ccccc3)ccc21,-16%
3,OCCC1CN(Cc2cnc(-c3cccc4ccccc34)nc2)CCN1C1CCCCC1 (stereo unspecified),13.3%
4,Cc1cccc(-n2c(=S)[nH]c3c(oc4ccccc43)c2=O)c1,-1.9%
5,CCOC(=O)N1CCN(CCC(=O)c2ccc(OC)cc2)CC1,0.1%
6,CCn1c(N)c(C(=O)NCC2CCCO2)sc1=S (stereo unspecified),70.4% (active)
7,Cc1ccc(NC(=S)N(CCCN2CCC(C)CC2)Cc2ccco2)cc1C,-3.2%
8,COC(=O)[C@@H](NC(=O)N(C1CCCCC1)C1CCCCC1)C(C)C,-2.2%
9,Cc1ccc(S(=O)(=O)N/N=C/c2ccc(OS(=O)(=O)c3ccc(C)c([N+](=O)[O-])c3)cc2)cc1,1.6%
10,O=C(Cn1cnc2ccccc2c1=O)NCc1ccc2c(c1)OCO2,2%
11,CCCCNC(=S)Nc1cccc2cnccc12,5.6%
12,CCN(CC)C(=O)c1cn(C)c(=O)c2cc(OC)c(OC)cc12,12.6%
13,COC(=O)c1cccc(-n2cnnn2)c1,-6.9%
14,COc1cc(-c2nnc(-c3cc(OC)c(OC)c(OC)c3)o2)cc(OC)c1OC,7.6%
15,Cc1noc(C)c1COC(=O)CNC(=O)c1ccc(Cl)cc1,-4.1%
16,CCOc1cccc(CNc2ccc(O)cc2)c1OCc1ccccc1Cl,28.5%
17,O=C(CSc1ccccc1)Nc1nnc(COc2ccc(Cl)cc2)s1,71.7% (active)
18,O=C(CCc1ccccc1)Nc1cccc(NC(=O)CCc2ccccc2)c1,13.7%
19,O=C(/C=C/c1ccc(Br)cc1)NC(=S)NNC(=O)c1ccco1,-1.2%
20,C#CCOCCOCCOCCNc1nc(N2CCN(C(=O)C([C@@H](C)CC)n3cc(C(N)Cc4ccc(O)cc4)nn3)CC2)nc(N2CCN(C(=O)[C@H](CCC(=O)O)n3cc(C(N)CC(C)C)nn3)CC2)n1 (stereo partly specified),-18.6%
21,COc1cc([N+](=O)[O-])ccc1NC(=O)/C=C/C(=O)O,-26.7%
22,CCCC(C(=O)O)N1C(=O)/C(=C2\C(=O)N(C)c3ccccc32)SC1=S (stereo unspecified),16.5%
23,COc1cc(CNc2ccc(N3CCCC3)cc2)cc(Cl)c1OC,76.9% (active)
24,CC(NC(=O)c1ccc(C(F)(F)F)cc1)C(c1ccccc1)N1CCOCC1 (stereo unspecified),-8.2%
25,Cn1c(=O)c2c(nc(NC3CCCCC3)n2CC(=O)C23CC4CC(CC(C4)C2)C3)n(C)c1=O,1.2%
26,COc1cc(C(=O)NNC(=O)c2ccc(NC(C)=O)cc2)cc(OC)c1OC,-4.2%

row,SMILES,inhibition
1,COC(=O)c1ccc(-c2nc(O)c3cnccn23)cc1,-13.6%
2,COC(=O)C(C(=O)OC)=C(/C=C/C=C/N(C)C)N(C)C,2.5%
3,O=C(c1cnn2c(C(F)F)cc(C3CC3)nc12)N1CCCC1,-5.5%
4,COc1ccc2ccccc2c1C1CC(=O)N2CN(C)CSC2=C1C#N (stereo unspecified),54.3% (active)
5,O=c1cc(-c2ccc(O)c(O)c2)oc2c(C3O[C@H](CO)[C@@H](O)[C@H](O)[C@H]3O)c(O)cc(O)c12 (stereo partly specified),51.9% (active)
6,CCCN1CNC(=S)N(c2ccccc2OCC)C1,-9.9%
7,O=C(CCN1CCOCC1)c1ccc(Br)cc1,60.4% (active)
8,N#Cc1c(NC(=O)CSc2n[nH]c(Cc3ccccc3)n2)oc(-c2ccccc2)c1-c1ccccc1,-1.5%
9,Cn1c(=O)oc2cc(S(=O)(=O)N3CCC(C(=O)NCc4ccc(F)cc4)CC3)ccc21,4.5%
10,O=C(CCCCCC(=O)N(CCO)CCO)N(CCO)CCO,-2.9%
11,OCCCNC(=S)Nc1ccc2nc(-c3ccccn3)c(-c3ccccn3)nc2c1,56.9% (active)
12,COc1ccccc1NS(=O)(=O)c1cc(NC(=O)Nc2ccccc2)ccc1N1CCCCC1,14.8%
13,CCOc1cc(C2CC(=O)NC(SCC)=C2C#N)ccc1O (stereo unspecified),9.3%
14,NS(=O)(=O)c1ccc(CCNC(=O)CSc2ncnc3ccccc23)cc1,7.5%
15,CCOC(=O)c1ccccc1Nc1cc(C)nc2nc(C)nn12,5.5%
16,CCOC(=O)c1sc(NC(=O)CSc2nnnn2-c2ccc(C)cc2)c(C(=O)OCC)c1C,12.2%
17,C[C@@H]1O[C@@H](Oc2c(-c3cc(O)c(O)c(O)c3)oc3cc(O)cc(O)c3c2=O)[C@H](O)[C@H](O)[C@H]1O,65.7% (active)
18,Cc1ccc(N2C(=O)NC(C(F)(F)F)(C(F)(F)F)C3=C2CC(C)(C)CC3=O)cc1,2.1%
19,O=C(CCc1nnc(COc2ccccc2)o1)NCc1ccc(Cl)s1,5.4%
20,COc1ccc(CC(=O)O)cc1O,2.3%
21,CC1=C(C(=O)Nc2ccccc2C)C2(CCCCC2)C(C(N)=O)C(=S)N1 (stereo unspecified),-53.8%
22,Cc1ccc(Nc2c([N+](=O)[O-])c(=O)n(C)c3ccccc23)cc1,3.9%
23,CCOc1ccc(Br)cc1S(=O)(=O)Nc1ccc(N2CCOCC2)cc1,12%
24,Cc1cc(C)c(S(=O)(=O)Nc2ccc3[nH]c(=O)[nH]c3c2)c(C)c1,4.4%
25,COC(=O)c1ccc(NC(=O)CSc2nnc(C)n2-c2ccccc2)cc1,9.9%
26,O=C(CN1C(=O)c2ccccc2C1=O)Nc1cccc(S(=O)(=O)Nc2ccccc2Cl)c1,12.3%

row,SMILES,inhibition
1,CC1=NC(C(F)(F)F)(C(F)(F)F)C2=C(CC(C)(C)CC2=O)N1Cc1ccco1,6%
2,Cc1nc2ccccc2n1CC(=O)OCC(=O)NCc1ccccc1,-3%
3,Cc1nc2ccc(NC(=O)c3cc(S(=O)(=O)N4CCOCC4)ccc3C)cc2s1,9.8%
4,COCCN(CCOC)S(=O)(=O)c1ccc(C(=O)Nc2sc3c(c2C(N)=O)CCCCC3)cc1,3.2%
5,COc1ccc(S(=O)(=O)N2CCOCC2)cc1OC,-10.5%
6,O=S(=O)(Nc1cc(Sc2cccc3cccnc23)c(O)c2ccccc12)c1ccc(F)cc1,2.1%
7,COc1ccc(S(=O)(=O)NCC(=O)N(CC(=O)NC(C)(C)C)Cc2cccs2)cc1,110% (active)
8,CCCCOc1ccc(C(=O)N/N=C/c2ccc(OCCN3CCCCC3)c(OC)c2)cc1,5.7%
9,CCN1C(=O)c2cccc3c(NC(=O)C(C)(C)C)ccc1c23,13.8%
10,N#C/C(=C\c1cccc(NC(=O)c2ccccc2Cl)c1)C(=O)NCCc1ccccc1,10.1%
11,O=C(NC(Nc1ncccn1)C(=O)c1ccccc1)c1ccccc1 (stereo unspecified),-2%
12,CN(Cc1cccnc1)Cc1cn(C)nc1-c1ccc(Oc2ccccc2)cc1,50.7% (active)
13,CCNC(=O)c1sc(=S)n(CC)c1N,6.5%
14,CCS(=O)(=O)c1ccc(O)c(NC(=O)COc2ccc(OC)cc2)c1,9.9%
15,OC(CNCc1ccccc1Cl)C(F)(F)F (stereo unspecified),5.4%
16,C=C1N(C)c2cc([N+](=O)[O-])c(N)cc2C1(C)C,94% (active)
17,Clc1cccc(-c2nnc3sc(-c4ccc5c(c4)OCO5)nn23)c1,9.8%
18,OC1(c2ccc(F)cc2)CCN(Cc2ccccc2)C1 (stereo unspecified),-8.8%
19,Oc1ccc(/C=N/Nc2cc(N3CCCC3)nc(N3CCCC3)n2)cc1,32%
20,Cc1cc2n(n1)SC(Nc1ccccc1)N2 (stereo unspecified),24.7%
21,O=C1c2ccccc2C(=O)N1CN(C(=O)COc1ccccc1)c1ccccc1,3.5%
22,O=C(CCN1CCC(c2ccccc2)C1)c1ccc2c(c1)OCCO2 (stereo unspecified),47.6%
23,O=C(O)CCCC(=O)Nc1ccc(OCc2nc3ccccc3s2)cc1,58.3% (active)
